M1 ag parental – M1 agonist counterscreen hit in parental CHO-K1 cells; Fluo-8 calcium fluorescence; scaled to maximal ATP response, vehicle zero; activation, % at 3 µM; actives 0.48% (n = 360,000); in the data active = activation above about 15%;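 note: untransfected CHO-K1 host cells lacking M1 receptor as counterscreen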
M1 antag – blocks human M1 muscarinic receptor; P11229; CHO-K1 hM1, Fluo-8 calcium fluorescence, ACh EC80 antagonist; inhibition, % at 3 µM; actives 1.3% (n = 360,000); AID 588852;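 active = percent inhibition above its own plate's cutoff, namely the mean of that plate's compound wells plus 3 SD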;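 note: peak over basal fluorescence ratio during 140 s after agonist addition; 0% = ACh EC80 plus DMSO and 100% = DMSO alone without agonist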
Target sequence (P11229 whole entry, looked up): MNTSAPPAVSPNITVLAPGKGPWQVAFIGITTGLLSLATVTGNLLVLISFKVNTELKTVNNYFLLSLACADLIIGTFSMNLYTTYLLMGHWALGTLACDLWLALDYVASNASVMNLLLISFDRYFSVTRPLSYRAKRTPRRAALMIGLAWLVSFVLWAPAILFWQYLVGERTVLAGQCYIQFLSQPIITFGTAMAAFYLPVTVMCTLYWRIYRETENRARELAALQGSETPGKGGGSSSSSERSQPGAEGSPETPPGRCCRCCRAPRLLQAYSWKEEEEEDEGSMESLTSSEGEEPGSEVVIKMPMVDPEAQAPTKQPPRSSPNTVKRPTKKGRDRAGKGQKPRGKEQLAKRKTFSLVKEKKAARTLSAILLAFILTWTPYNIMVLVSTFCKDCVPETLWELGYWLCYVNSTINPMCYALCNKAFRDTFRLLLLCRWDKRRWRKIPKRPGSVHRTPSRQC
CHRM1 agonist – human M1 muscarinic receptor agonism | activation, % at 3 µM | CHO-K1 hM1, Fluo-8 calcium fluorescence, agonist mode; 0% DMSO, 100% acetylcholine EC100 | actives 0.33% (n = 360,000) | AID 588814;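 active = activation above the run's mean compound activation plus 3 SD, cut at about 16% in these data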;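 note: peak over basal fluorescence ratio within a 140 s kinetic read after compound addition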
CHRM1 PAM – positive allosteric modulators of human M1 muscarinic receptor; activation, % at 3 µM; actives 0.088% (n = 360,000); CHO-K1 hM1, Fluo-8 calcium fluorescence, ACh EC20; 0% = ACh EC20, 100% = maximal ACh; P11229; in the data active = activation above about 19%, passing the limit was not always enough
CHO-K1 Ca PAM – counter-screen for M1 PAMs: effect in parental CHO-K1 cells; ATP EC20, Fluo-8 calcium fluorescence; 0% at ATP EC20, 100% at ATP max; activation, % at 3 µM; actives 0.02% (n = 360,000); AID 602247;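 active = activation above the run cutoff, the mean activation of all test compounds plus 3 SD, cut at about 40% in these data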;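 note: peak over basal fluorescence ratio in a 140 s read after ATP addition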
CHO-K1 Ca antag – M1 antagonist counterscreen hit in parental CHO-K1 cells | AID 602250 | ATP-induced calcium, Fluo-8 fluorescence | actives 0.6% (n = 360,000) | inhibition, % at 3 µM;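 active = inhibition above a per-plate cutoff, the plate's mean sample inhibition plus 3 SD, cut at about 24% in these data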;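 note: 0% = DMSO plus EC80 ATP and 100% = DMSO alone without ATP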
* hit, by the source's call; · = not tested or not shown. This is a sample that favours compounds with a hit; in the whole collection about 2.3% have one here.

SMILES	M1 ag parental	M1 antag	CHRM1 agonist	CHRM1 PAM	CHO-K1 Ca PAM	CHO-K1 Ca antag
Cc1ccc([C@@H]2C[C@H]3[C@@H](CN2S(=O)(=O)c2ccc(C)cc2)C(=O)C[C@@H](c2ccccc2F)N3S(=O)(=O)c2ccc(C)cc2)cc1	0	-2	4	10	-1	17
S=C(Nc1ccccc1)Nc1ccc(OCc2ccccc2)cc1	0	-8	-4	4	-8	26*
Cc1ccc(C)c(N2CCN(C(=O)C3CCCN(S(=O)(=O)c4cnc[nH]4)C3)CC2)c1 (centres undefined)	0	11	-3	-8	-10	23
CCC(C)C(NS(=O)(=O)c1ccc(C)cc1)C(=O)Oc1ccc2c3c(c(=O)oc2c1)CCC3 (centres undefined)	4	-19	-4	-8	49*	-27
CC(=O)c1ccc(OCC(=O)OCC(=O)Nc2sccc2C(N)=O)cc1	17*	35*	2	-10	-10	9
CCc1nc2ccc(C(=O)Nc3cccc(NS(C)(=O)=O)c3)cn2c1N(C)CCCc1ccccc1	2	41*	-7	-22	3	3
O=C(Nc1cccc(-c2nnc(-c3ccco3)o2)c1)c1ccccc1	4	1	-6	-7	5	-6
COc1ccccc1/C=C/CN1CCC(n2nccc2NC(=O)CCc2ccccc2)CC1	15*	31	1	-7	-16	24*
CCCOc1ccc(Br)cc1CSC(=N)N	36*	26*	-3	-16	0	21
CC1CCN(Cc2ccc(NC(=O)C3CCN(c4nnc(-n5cccc5)s4)CC3)cc2)CC1	0	97*	-14	-35	6	-6
Cn1cc(S(=O)(=O)N2CCCC2)cc1C(=O)N1CCN(c2ccccc2)CC1	0	2	-5	-3	-6	7
O=C(c1ccc(=O)[nH]c1)N1CCCc2ccccc21	1	-3	-1	5	8	-6
COc1ccc(OC)c(NC(=O)C(=O)NNC(=O)C23CC4CC(CC(C4)C2)C3)c1	25*	-12	9	7	15	-9
CCOC1=C2CN(S(=O)(=O)c3ccc(C)cc3)[C@H](c3cccc(Cl)c3)C[C@H]2[C@H]2C(=O)N(c3ccccc3)C(=O)[C@H]2C1	4	-1	-2	6	15	10
Cc1ccc(NCC2(N=Cc3ccccc3)OC(CO)C(O)C2O)cc1 (centres undefined)	1	-22	-1	13	6	-7
COc1ccccc1NC(=O)c1ccccc1C(=O)Nc1ccccc1OC	3	1	-2	5	-13	12
CCOC(=O)NC(=O)/C(C#N)=C\Nc1sccc1C(=O)OC	18*	3	0	6	9	0
COCC(=O)N1CCC(Oc2ccc(C(=O)N3C[C@@H]4CCC[C@H]3C4)cc2)CC1	0	5	0	-5	-13	24*
Cc1ccc(C(=O)N2CCN(C/C=C/c3ccccc3)CC2)cc1S(=O)(=O)N1CCOCC1	6	73*	-7	-27	17	-9
CC(CN1CCCC1)OC(=O)C(c1ccccc1)c1ccccc1 (centres undefined)	1	29	-9	-22	11	-9
O=C(NC(c1ccc(-c2ccccc2)cc1)c1cnccn1)C1CCN(Cc2ccc(Oc3ccccc3)cc2)CC1 (centres undefined)	3	15	-4	-8	9	7
O=C1c2ccccc2[C@@H]2Cc3csc[n+]3[C@H]12	2	·	·	·	22	-10
Oc1ccc(N=Nc2ccccc2-c2nn[nH]n2)c(O)c1	0	-25	-2	17	4	-9
CCOC(=O)N1CCC(NC(=O)c2oc3c(F)cccc3c2C)CC1	1	-2	-5	5	11	-19
COC(=O)CCc1c(C)[nH]c(=S)[nH]c1=O	0	-34	8	21*	-3	-6
SMILES	M1 ag parental	M1 antag	CHRM1 agonist	CHRM1 PAM	CHO-K1 Ca PAM	CHO-K1 Ca antag
COCC(=O)Nc1ccc2c(c1)[C@@H]1C[C@H](CC(=O)OC)O[C@@H](CO)[C@@H]1O2	0	19	-2	-10	-12	24*
CC1=C(C)/C(=N\OS(=O)(=O)c2ccccc2)C=CC1=O	9	21*	8	-9	-3	37*
CCSc1nsc(NC(=O)Nc2ccccc2Cl)n1	7	18	0	-13	-16	28*
COc1cc(CNC(=O)Nc2nnc([C@@H]3C[C@H](O)[C@@H](CO)O3)s2)cc(OC)c1OC	1	-4	-1	6	4	-15
O=c1c2ccccc2nc(SCc2cccc(F)c2)n1-c1cccc(S(=O)(=O)N2CCCC2)c1	0	9	-5	-7	-15	27*
CC(=O)Oc1ccc2c(c1)O/C(=C\c1ccncc1)C2=O	18*	-7	3	10	17	-10
CN(Cc1ccccc1)C(=O)CCS(=O)(=O)c1ccc2c(c1)NC(=O)CS2	2	-7	-2	5	16	-10
COc1ccc(C(=O)Nc2ccc3ccccc3c2)cc1	1	-6	-4	9	16	-5
Cc1c(Cl)cccc1NC(=O)CCN1CCN(C)CC1	1	1	-2	1	-11	7
COC(=O)c1ccc(CSc2nnc(NC(=O)C3CCCO3)s2)cc1 (centres undefined)	1	-12	2	11	13	-11
CCN1/C(=C\c2ccc3cc(C)ccc3[n+]2CC)Sc2cc(C)c(C)cc21	18*	52*	13	-12	-4	35*
O=C(C[N+]1(CC#Cc2ccccc2)CCOCC1)c1ccccc1	1	-4	-16	-4	23	-17
Nc1ccc(/C=C/C(=O)c2cccs2)cc1	22*	11	14	-3	0	10
COC(=O)C1=CN(C2CC2)C=C(C(=O)OC)C1c1ccc(C(=O)OC)cc1	0	34*	-7	-25	4	4
COc1ccc(CC(=O)Nc2cccc(-c3nnc(-c4ccccc4)o3)c2)cc1OC	6	29*	2	-16	11	-5
Fc1ccc2[nH]c3c(N4CCN(c5ccccc5)CC4)ncnc3c2c1	11	54*	7	-18	-5	27*
CCn1c(SCCN2CCCCC2)nnc1-c1ccc(S(=O)(=O)N2CCOCC2)cc1	0	93*	-4	-20	-2	-4
O=C(NC(=S)Nc1ccc(CN2CCCCC2)cc1)c1cccc(OCc2ccccc2)c1	2	96*	-8	-27	23	-5
COc1ccc(-c2nnc(SCC(=O)NCC3CCCO3)o2)cc1 (centres undefined)	0	-4	-3	5	-2	-2
O=C(C(Cc1ccccc1)n1cccc1)N1CCCCC1 (centres undefined)	0	-9	-5	8	14	-2
